A selection: hits, their analogues and other compounds. The true share with any hit is near 12%.
Sfp PPTase inh: Sfp phosphopantetheinyl transferase inhibition; Potency, µM, for inactives: largest response in the series, negative = inhibition, actives largely listed as inhibitors; AID 1490; actives 3.5% (n = 310,000); Biochemical Sfp PPTase activity, qHTS;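 further: the enzyme is Sfp with the accession as filed and its product quenches rhodamine fluorescence; 0% = enzyme reaction without inhibitor and -100% = no enzyme wells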
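Buffer: 50 mM Hepes-Na pH 7.6, 10 mM MgCl2, 0.01% Nonidet P-40, 0.01% BSA. Enzyme 15 nM, pre-exposed to compound 15 min; substrates then added and fluorescence change tracked over 30 min.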
HP1b binding inh: HP1-beta chromodomain-methylated histone interaction inhibition. P83916. AlphaScreen HP1-beta / biotin-H3K9me3 peptide binding. Potency, µM (highest dose often 114 µM), without a hit: at the top dose activity change, negative = inhibition, hits mostly inhibitors. actives 0.56% (n = 390,000). AID 540317; further: nearly all actives have a fitted effect of over 70% in size
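AlphaScreen: HP1-beta (50 nM) preformed 30 min with biotin-H3(1-18)K9me3 peptide (50 nM) in PBS pH 7.4, 0.01% Tween-20. Compound added for 30 min at RT, then streptavidin donor/nickel chelate acceptor beads (10 ug/mL) for 30 min.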
PLK1 PBD block: blocks phosphopeptide binding to human PLK1 polo-box domain; P53350; Plk1 PBD binding of FITC phosphopeptide, fluorescence polarization; Potency, µM, without a hit: max response, negative = inhibition, most hits filed as inhibitors; actives 2.8% (n = 360,000); AID 720504; further: series mostly up to about 57 µM; on the % scale 0 is the no-effect control and ±100 the full control effect; nearly all actives have a fitted effect of over 65% in size
BAZ2B inh: BAZ2B (human) inhibition | AlphaScreen BAZ2B-H3K14Ac peptide displacement | AID 504333 | Potency, µM (highest dose often 114 µM), without a hit: at the top dose activity change, negative = inhibition, hits mostly inhibitors | Q9UIF8 | actives 4.4% (n = 360,000); further: on the % scale 0 is the no-effect control and ±100 the full control effect; nearly all actives have a fitted effect of over 60% in size
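Multi-concentration screen (max 110 uM) measuring displacement of acetylated histone H3 peptide from BAZ2B by AlphaScreen, using 50 nM protein, 50 nM peptide and 10 ug/mL streptavidin donor plus Ni-chelate acceptor beads.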
G9a inh: blocks human histone lysine methyltransferase G9a; Q96KQ7; G9a H3K9 monomethylation, AlphaScreen, 2 h; Potency, µM (titrated, usually from 102 µM), inactives show top-dose activity, negative = inhibition, usual class: inhibitors; actives 8.8% (n = 350,000); further: on the % scale 0 is the no-effect control and ±100 the full control effect; nearly all actives have a fitted effect of over 75% in size
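Step 1: enzyme (final 20 nM) with compound, 15 min RT. Step 2: substrate peptide 500 nM and SAM 20 uM, 2 h RT. Step 3: anti-H3K9me1 antibody and AlphaScreen beads, 10 min, then plate read.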
JMJD2A Tudor: inhibitors of human JMJD2A Tudor domain; AID 504339; AlphaScreen JMJD2A-Tudor / H3K4me3 peptide binding; actives 4.4% (n = 390,000); O75164; Potency, µM (doses to about 114 µM), inactives show at the highest dose activity change, negative = inhibition, hits mostly inhibitors; further: on the % scale 0 is the no-effect control and ±100 the full control effect; nearly all actives have a fitted effect of over 50% in size
The depositor's hits bear a star; ? = inconclusive; nt = no result given; [ ] = dose if it differs, or a comment. The call rests on the fitted dose curve; in most records, active means well fitted curve in the direction sought with a large enough effect; inconclusive means small, poorly fitted or top-dose-only effect, or another doubt; inactive means no such curve, though single readings can be large; an effect the other way counts as inactive or inconclusive. Potency means the concentration at half of the fitted maximal effect.

SMILES	Sfp PPTase inh	HP1b binding inh	PLK1 PBD block	BAZ2B inh	G9a inh	JMJD2A Tudor
CCOC(=O)CSc1cccc2cccnc12	-24.3%	18.5%	13.4µM*	-6.6%	-0.2%[59 µM]	-8.6%
Cc1cc(C)n(-c2nc3ccccc3c(=O)n2OCCOc2ccccc2)n1	-18.6%	-1.9%	3.36µM*	-3.1%	-11.8%[59 µM]	-33.6%[11.4 µM]
CNC(=O)c1nn(-c2ccc(C)cc2)ccc1=O	35.8%	17.1%	-2.4%	-2.0%	-35.5%	-6.2%
O=C(NCCN1CCNCC1)c1ccccn1	?	16.7%	-0.1%	?	44.7µM*	1.12µM*
CCCCS(=O)(=O)c1oc(-c2cccs2)nc1S(=O)(=O)c1ccc(F)cc1	nt	42.0%	nt	-2.2%	?	-12.8%
O=C(c1cccc(F)c1)N1CCN(Cc2ccco2)CC1	-7.2%	-13.9%	-4.1%	50.1µM*	31.6µM*	7.94µM*
CC1CCN(S(=O)(=O)c2ccc3c(c2)N(CC(=O)NCC(C)c2ccccc2)C(=O)CO3)CC1 (stereo not drawn)	nt	17.7%	nt	-4.8%	-3.2%[59 µM]	-21.2%
CN(C)C=C1C(=O)c2ccccc2C1=O	5.1%	33.5%	0.0%	-2.2%	?	-6.6%
CC(NC(=O)COC(=O)c1ccc2c(=O)n3c(nc2c1)CCCCC3)c1ccccc1 (stereo not drawn)	nt	36.1%	-9.3%	-3.3%	?	-21.1%
CCOc1ccccc1N1CCN(CC(=O)Nc2ccnn2C2CCCC2)CC1	nt	25.4%	13.5%	-15.9%	-0.4%[2.33 µM]	1.0%
N#Cc1ccccc1S(=O)(=O)N1CCN(c2nc(-c3cccs3)nc3ccccc23)CC1	nt	46.4%	nt	nt	nt	?
CCc1nn2cc(C(=O)c3cc(C)ccc3O)cnc2c1-c1ccc(F)cc1	-0.5%	15.1%	-1.8%	?	44.7µM*	?
O=C(O)c1n[nH]c2c1CCCC2	-15.0%	8.9%	-2.1%	56.2µM*	-27.4%[12.7 µM]	25.1µM*
CCOc1ccc(NC(=S)N(Cc2ccc(N(C)C)cc2)Cc2ccco2)cc1	4.7%	?	-18.9%	35.5µM*	39.8µM*	15.8µM*
Cc1ccc2nc(SCC(=O)NCc3ccco3)c(C)cc2c1	-14.8%	10.3%	-15.1%	-38.3%	0.5%	-28.5%
COc1cccc(NC(=S)N2CCn3cccc3C2c2cccnc2)c1 (stereo not drawn)	9.1%	-6.2%	?	50.1µM*	28.2µM*	-19.9%
COc1ccc(OC)c(Nc2nc(NCCCN(C)C)nc(N)c2[N+](=O)[O-])c1	-10.8%	-21.2%	-19.1%	31.6µM*	44.7µM*	35.5µM*
CC1(C(=O)NS(=O)(=O)Cc2ccccc2C(F)(F)F)CCN1C(=O)c1ccccc1 (stereo not drawn)	nt	nt	-2.3%	nt	nt	nt
COC(=O)c1c(C)nc(C)c(C(=O)OC)c1-c1ccsc1	15.7%	32.6%	-6.3%	-12.5%	-0.1%	-12.6%
Cc1cccc(-c2nsc(SCC(=O)c3ccc(Cl)cc3)n2)c1	-11.0%	80.8%	16.8µM*	12.6%	-12.2%	44.3%
C[C@@H]1CNCCN1S(=O)(=O)c1cccc2cnccc12	2.1%	nt	nt	nt	nt	nt
COc1ccc(N2CCN(C(=O)CCCCCn3c(=S)[nH]c4ccc(N5CCOCC5)cc4c3=O)CC2)cc1	nt	nt	1.8%	nt	nt	nt
O=C1/C(=C\c2ccc(-c3ccccc3[N+](=O)[O-])o2)C(c2ccccc2)=NN1c1ccccc1	-2.0%	7.94µM*	3.36µM*	6.31µM*	3.98µM*	5.62µM*
CC(C)c1nnc(NC(=O)CS(=O)(=O)c2ccccc2)s1	2.4%	33.1%	-1.1%	10.2%	-13.0%	4.2%
O=C(Nc1ccc2c(c1)[C@H]1C[C@@H](CC(=O)N3CCOCC3)O[C@@H](CO)[C@H]1O2)C1CCOCC1	nt	nt	-9.0%	nt	nt	nt
SMILES	Sfp PPTase inh	HP1b binding inh	PLK1 PBD block	BAZ2B inh	G9a inh	JMJD2A Tudor
CCOc1ccc2nc(/N=C/c3c(C)[nH]n(-c4ccc(C)cc4)c3=O)sc2c1	8.4%	13.6%	-8.1%	?	?	-16.3%
Cc1ccc(S(=O)(=O)N2CC=C(C(=O)NC3CC3)CC2)cc1	10.8%	12.4%	21.2µM*	0.2%	?	-10.3%[11.4 µM]
CCOc1ccc(C2C=C(c3ccccc3)Nc3nnnn32)cc1 (stereo not drawn)	-28.0%	64.6%	0.8%	7.1%	50.1µM*	-7.2%
CC(C)CC(=O)NC(=S)Nc1cccc2nsnc12	?	41.4%	-3.6%	-11.6%	35.5µM*	-13.4%
CC1(C(=O)Nc2cccc(C(F)(F)F)c2)Cc2ccccc2C(=O)O1 (stereo not drawn)	nt	54.5%	nt	0.9%	25.4%[59 µM]	14.4%
COCCCNCCCCOc1ccc(C)cc1[N+](=O)[O-]	-4.8%	?	-1.0%	?	11.2µM*	5.62µM*
Cc1[nH]n(-c2ccccc2)c(=O)c1/C=N/NC(=O)C(C)C	27.7%	72.1%	4.3%	31.6µM*	-37.6%	79.4µM*
COc1cccc(NC(=O)CN(C)CC(=O)NC(C)c2ccccc2)c1 (stereo not drawn)	5.5%	30.5%	3.1%	6.3%	70.8µM*	-1.4%
C/C(CC(=O)NC(C)(C)C)=N\NC(N)=S	35.5µM*	?	-4.8%	?	3.98µM*	?
C=CC[C@@H]1C=C[C@@H](O/N=C\c2ccc(C(=O)N3[C@H](c4ccc(C)cc4)[C@@H](C)CC[C@H]3C(=O)OC)cc2)[C@@H](CO)O1	-6.3%	nt	nt	nt	nt	nt
COc1cc2oc(=O)cc(-c3ccc(-c4cccc(N)c4)cc3)c2c(OC)c1OC	-27.4%	nt	nt	nt	28.2µM*	nt
[O-]/C(=C(\C(=S)Nc1ccc(SC(F)F)cc1)[n+]1ccccc1)c1ccc(Cl)cc1Cl	14.2%	-5.5%	-3.8%	?	35.5µM*	?
O=[N+]([O-])c1ccc([N+](=O)[O-])c(Nc2ccc(N3CCOCC3)cc2)c1	10.7%	?	4.8%	17.8µM*	-35.0%[12.7 µM]	17.8µM*
CCOc1ccc(CN(C)CC(=O)Nc2cccc3ccccc23)cc1OC	?	?	2.5%	nt	7.08µM*	0.794µM*
Cc1ccc(C)c(NC(=S)NNC(=O)c2cc3c(s2)CCC(C)C3)c1 (stereo not drawn)	29.0%	-19.3%	-11.8%	-6.1%	35.5µM*	-32.3%
Cc1cccc(/C=C(\C(=O)C(=O)O)c2ccc3ccccc3n2)c1	-3.3%	63.2%	-10.4%	nt	?	-10.2%
CCSc1nc2sc3c(c2c(=O)n1C1CCCCC1)CCN(C)C3	-12.5%	9.7%	-10.0%	-2.8%	?	-27.0%
CCN(CC)S(=O)(=O)c1ccc(=O)n(CC(=O)N2CCCc3cc(C)ccc32)c1	nt	36.5%	-12.6%	8.3%	13.4%[59 µM]	-16.6%

Screens from PubChem BioAssay.
